According to PubChem BioAssay (NCATS):
Several values for one entry are separate records, joined by “and”; a condition that tells them apart may be missing. Equal values may be shown once. Records with an inconclusive call do not appear. Where a call stands in place of a potency, no number is given. Activity calls are given as the source filed them. The call rests on the fitted dose curve; in most records, active means well fitted inhibition curve with a large enough effect; inconclusive means small, poorly fitted or top-dose-only effect; inactive means no such curve, though single readings can be large or run the other way.

Experiment: Primary qHTS for inhibitors of nuclear receptor binding SET domain protein 2 (NSD2) in an RCH-ACV wild type WT cells (2C) (AID 1645877); further: nearly all actives have a fitted effect of over 70% in size
Conditions: RCH-ACV (leukaemia line) NSD2 WT (2C) viability, CellTiter-Glo, 72 h; series mostly up to 44.9 µM
Text: Assay Provider: Jonathan D. Licht, MD
University of Florida College of Medicine, Gainesville, FL
Mutations in epigenetic regulators are common in relapsed pediatric acute lymphoblastic leukemia (ALL). Here, we uncovered the mechanism underlying the relapse of ALL driven by an activating mutation of the NSD2 histone methyltransferase (p.E1099K). […] Correction of this mutation restored glucocorticoid sensitivity. The transcriptional response to glucocorticoids was blocked in NSD2 mutant cells due to depressed glucocorticoid receptor (GR) levels and the failure of glucocorticoids to autoactivate GR expression. […] Pre-treatment of NSD2 p.E1099K cell lines and PDX samples with PRC2 inhibitors reversed glucocorticoid resistance in vitro and in vivo.
High-throughput drug screening of isogenic RCH-ACV cell lines was performed at the National Center for Advancing Translational Science (NCATS), National Institutes of Health as previously described (1). Briefly, isogenic RCH-ACV NSD2 p.E1099K mutant (9B) and WT cells (2C) were plated at 500 cells/well in a 1536-well plate with a 72-hour incubation with compounds prior to addition of CellTiter-Glo to assess cell viability. NCATS libraries screened include: NPC, MIPE 5.0, Kinase and NPACT. To determine compound activity in the qHTS assay, the concentration-response data for each sample was plotted and modeled by a four-parameter logistic fit yielding IC50 and efficacy (maximal response) values. The area under the curve (AUC) of the dose-response curve ensures both efficacy (magnitude of cell killing) and potency (concentration that elicits cell killing) are accounted for in the analysis of activity.
1. Tobie D Lee, Olivia W Lee, Kyle R Brimacombe, Lu Chen, Rajarshi Guha, Sabrina Lusvarghi, Bethilehem G Tebase, Carleen Klumpp-Thomas, Robert W Robey, Suresh V Ambudkar, Min Shen, Michael M Gottesman, Matthew D Hall. A High-Throughput Screen of a Library of Therapeutics Identifies Cytotoxic Substrates of P-glycoprotein. Mol Pharmacol. 2019, Nov;96(5):629-640.

Compound	Potency	activity change, negative = cell killing
CCN(CC)CCOC(=O)C1(c2ccccc2)CCCC1	inactive	–
OC1C(O)C(O)C(O)C(O)C1O (stereo not given)	inactive	–
O=C(O)CCc1nc2ccccc2[nH]1	inactive	–
CC(=O)N[C@@H](CCC(=O)O)C(=O)O	inactive	–
Cc1cccc(C)c1NC(=O)CN1CCCC1	inactive	–
OCCOCCN1CCN(C2=Nc3ccccc3Sc3ccccc32)CC1	inactive	–
CC(C)(C)NCC(O)COc1cccc2c1C[C@H](O)[C@H](O)C2 (stereo not given in full)	inactive	–
CCOc1ccc(NC(C)=O)cc1	inactive	–
CCOc1cc(OCC)c(C(=O)CCC(=O)O)cc1OCC	inactive	–
CCCCCCCCCCCCCCCC(=O)O	inactive	–
CCNC(=O)/C=C/c1cccc(Br)c1	inactive	–
Nc1nc(-c2ccccc2)c(Br)c(=O)[nH]1	inactive	–
C[C@@H](O)[C@H]1C(=O)N2C(C(=O)O)=C(S[C@@H]3CN[C@H](CNS(N)(=O)=O)C3)[C@H](C)[C@H]12	inactive	–
CC(C(=O)O)c1cccc(Oc2ccccc2)c1 (stereo not given)	inactive	–
CNCCc1ccccn1	inactive	–
Cn1c(=O)c2[nH]c(Br)nc2n(C)c1=O	inactive	–
Cc1cccc(C)c1NC(=O)c1ccccc1C(=O)O	inactive	–
CC(C)CCCC(C)N (stereo not given)	inactive	–
CCCCCCCCCCCCCC(=O)OC(C)C	inactive	–
NCCNC(=O)c1ccc(Cl)cn1	inactive	–

Compound	Potency	activity change, negative = cell killing
Cc1cc2c(OCC(CNC(C)(C)C)OC(=O)c3ccccc3)cccc2[nH]1 (stereo not given)	inactive	–
O[C@@H](c1cc(C(F)(F)F)nc2c(C(F)(F)F)cccc12)[C@H]1CCCCN1	7.5 µM (active)	–
Nc1ccc(C(=O)NCC(=O)O)cc1	inactive	–
CCN[C@@H]1C[C@H](N)[C@@H](OC2OC(CN)=CCC2N)[C@H](O)[C@H]1O[C@H]1OC[C@](C)(O)[C@H](NC)[C@H]1O (stereo not given in full)	–	2.3% [at 0.588 µM] (inactive)
CCN(CC)CCNC(=O)c1cc(Br)c(N)cc1OC	inactive	–
OCc1ccccn1	inactive	–
CC(=O)OCC(=O)[C@H]1CC[C@H]2[C@@H]3CCC4=CC(=O)CC[C@]4(C)[C@H]3CC[C@]12C	inactive	–
CCCCCN=C(N)N/N=C/c1c[nH]c2ccc(OC)cc12	4.73 µM (active)	–
O=C(O)Cc1csc(-c2ccc(Cl)cc2)n1	inactive	–
CCCCN1C[C@H](O)[C@@H](O)[C@H](O)[C@H]1CO	inactive	–
C#C[C@]1(O)CC[C@H]2[C@@H]3CCC4=CC(=O)CC[C@@H]4[C@H]3CC[C@@]21CC	inactive	–
CC(=O)Nc1ccc(S(=O)(=O)Nc2ccc([N+](=O)[O-])cc2)cc1	inactive	–
CN(Cc1ccc(C(C)(C)C)cc1)Cc1cccc2ccccc12	inactive	–
Cl/C(=C\n1cncn1)c1ccc(Cl)cc1Cl	inactive	–
Cc1ccc(-c2ncc(Cl)cc2-c2ccc(S(C)(=O)=O)cc2)cn1	inactive	–
Nc1nc(Cl)nc2c1ncn2[C@@H]1O[C@H](CO)[C@@H](O)[C@@H]1F	8.4 nM (active) and 37.2 nM (active)	–
CCC(Cc1c(I)cc(I)c(N)c1I)C(=O)O (stereo not given)	inactive	–
O=C(Oc1cccc2cccnc12)c1ccccc1	inactive	–
Oc1ccccc1C=NCc1ccccc1	inactive	–
Cc1ccccc1OCC(O)CO (stereo not given)	inactive	–
